This is an account of results in article PMC5540273 (PLoS ONE, 2017).
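Further: kd values determined as follow-up on hits from a single-replicate KINOMEscan panel screen.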

The subject of the first test is T1, MEK5.
T1 construct: gene MAP2K5
Take `COc1cc2ncn(-c3cc(OCCCc4ccccc4)c(C(N)=O)s3)c2cc1OC` [GSK205189]: the Kd is 280 nM.

`COc1cc(Nc2nccc(N3CCC(NC(=O)C4COc5ccccc5O4)C3)n2)cc(OC)c1OC` (centres unmarked) [GSK1379761] displayed a Kd of 180 nM.

Molecule `Cc1ccc(Oc2ccc(Nc3ncnc4cc[nH]c34)cc2C)cn1` had a Kd of 9 nM.

As for `COc1cc2ncn(-c3cc(OCc4ccncc4Br)c(C(N)=O)s3)c2cc1OC` [GW854278], the Kd was found to be 78 nM.

Turning to `COc1cc2ncn(-c3cc(OCc4ccc(S(C)(=O)=O)cc4)c(C(N)=O)s3)c2cc1OC` [GW869979], binding was put at a Kd of 470 nM. `Nc1nccc2scc(-c3ccc4c(c3)CCN4C(=O)Cc3ccccc3)c12` [GSK2576924] had a Kd of 530 nM.

Take `COc1cc2ncn(-c3cc(OCc4ccncc4)c(C(N)=O)s3)c2cc1OC` [GSK336313]: the Kd is 670 nM. `COc1cc2nccc(Nc3ccc(OCc4ccc(NC(C)=O)cc4)cc3)c2cc1OC.Cl` [GW440135] had a Kd of 52 nM.

In turn, `Nc1n[nH]c2ncc(-c3ccccc3)cc12` [SB-517081] gave a Kd of 660 nM. On the same count and under the same terms, next, `COc1cccc(-n2cnc3c(N)ncnc32)c1` [SKF-97416]: 1300 nM. With `COc1cc2nccc(Nc3cccc(Oc4ccccc4)c3)c2cc1OC.Cl` [GW284543], the affinity, expressed as Kd, was 11 nM.

A further test deals with MYLK2.
For `O=C(Nc1n[nH]c2nc(-c3ccccc3)c(Br)cc12)C1CC1` [SB-708998], the Kd was 60 nM. For `O=C(Nc1n[nH]c2cc(-c3ccccc3F)ccc12)C1CC1` [SB-733371], binding was put at a Kd of 110 nM. `O=C(Nc1n[nH]c2nc(-c3ccccc3)c(Cl)cc12)C1CC1` [SB-734909] had a Kd of 150 nM.
